Results on 38 molecules are retold here after PubChem BioAssay AID624305 (National Center for Advancing Translational Sciences (NCATS), 2012).

The nature of the assay: qHTS assay for re-activators of p53 using a Luc reporter: Hit Validation. Further: nearly all actives have a fitted effect of over 75% in size. The method, boiled down: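 H1299 (p53-null) cells stably carrying p53-A138V and a BP100-luciferase reporter, 1000 cells/well, treated 24 h at 37 deg C. Compounds at several concentrations, 1:5 dilution; nocodazole control; luminescence read after 10 min with detection reagent.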

Molecules are shown by their SMILES. Records with an inconclusive call do not appear. Where a call stands in place of a potency, no number is given. Values without a mark were called inactive. The source made the active and inactive calls. The call rests on the fitted dose curve; in most records, active means well fitted activation curve with a large enough effect; inconclusive means small, poorly fitted or top-dose-only effect; inactive means no such curve, though single readings can be large or run the other way.
Potency means the concentration at half of the fitted maximal effect.

As for `COc1ccc(C(C)(C)C)cc1NC(=O)Nc1ccc2c(c1)OCO2`, the Potency result is “inactive”.

As to `CCOc1ccc2c(c1)C(=NNC(=O)c1ccncc1)c1cc(OCC)ccc1-2`, the Potency entry was “inactive”.

On to `COc1ccccc1-c1c(C)nn2c(C)c(C(C)=O)cnc12`, for which the Potency entry is “inactive”.

`O=S(=O)(N/N=C/c1ccccc1OCc1ccc(Cl)cc1)c1ccccc1`: the Potency result is “inactive”.

Consider `Cc1ccc(C(=O)N2CC(=O)Nc3ccc(F)cc3C2c2ccc(F)cc2)cc1[N+](=O)[O-]` (stereo not drawn), for which the Potency entry is “inactive”.

`Cc1nn(-c2ccccc2)c(N2CCCC2)c1/C=N/NC(=O)c1cc(-c2ccccc2)nc2ccccc12`: the Potency entry was “inactive”.

With `OC(COc1ccc2cc(Br)ccc2c1)CN1CCCC1` (stereo not drawn), the Potency entry was “inactive”.

For `Cc1c(C(=O)N2CCc3ccccc32)oc2c1C(=O)CC(C)(C)C2`, the Potency was 4.11 µM (active).

Take `COCCN(Cc1cn[nH]c1-c1ccc2cc(OC)ccc2c1)C(C)C`: the Potency entry was “inactive”.

Turning to `Cc1ccc(NC(=O)CCN2C(=O)c3cccc([N+](=O)[O-])c3C2=O)c(Br)c1`, the Potency result was “inactive”.

On to `O=C(N/N=C(\c1ccccc1)c1cccnc1)c1cccc(F)c1`, for which the Potency was 16.4 µM (active).

`Cc1cnc(C(=O)OCC(=O)Nc2ccc(OCc3ccccc3)cc2)cn1`: the Potency was 18.4 µM (active).

With `O=C(NCCN1CCOCC1)c1cc(-c2cccs2)on1`, the Potency was 23.1 µM (active).

With `Cc1ccc(C(=O)NCC(=O)N2CCCCCC2)cc1`, the Potency entry was “inactive”.

Turning to `Brc1ccc(-c2nc3ccccc3s2)s1`, the Potency was 3.26 µM (active).

For the molecule `COc1ccc(/C(O)=C2/C(=O)C(=O)N(CCN3CCOCC3)C2c2ccccn2)cc1` (stereo not drawn), the Potency result was “inactive”.

Consider `COc1ccc(NC(=O)/C(Cl)=C(/Cl)S(=O)(=O)Cc2ccc(C)cc2)cn1`, for which the Potency result is “inactive”.

With `O=C(Nc1ccc2ccccc2c1)c1ccc(Cl)cc1Cl`, the Potency is 0.291 µM (active).

`COc1ccc2oc(C(=O)Nc3nnc(C)s3)c(C)c2c1`: the Potency is 1.84 µM (active).

As for `Cc1nn2cc(-c3ccc(-c4ccccc4)cc3)nc2s1`, the Potency is 0.184 µM (active).

With `COc1cccc(/C=N/NC(=O)c2nc(-c3ccccc3)cc(-c3ccccc3)n2)c1O`, the activation was -23.6% [at 9.22 µM].

Consider `Cc1cccc2nc(CSC(=N)N)c(Br)n12`, for which the activation was 3.7% [at 9.22 µM].

With `CCc1cc(C(=O)c2ccc(C)cc2)c(NC(=O)CCl)s1`, the Potency result is “inactive”.

With `CN(C)CCN(CC1CCCN(Cc2ccccc2F)C1)C(=O)c1ccc(F)cc1` (stereo not drawn), the Potency result is “inactive”.

With `CCc1ccc2c(CN(CC)Cc3nc4ccccc4c(=O)[nH]3)cc(=O)oc2c1`, the activation is -11.9% [at 9.22 µM].

For `Cc1ccc2cc3c(N)c(C(=O)N4CCOCC4)sc3nc2c1`, the Potency was 1.03 µM (active).

In the case of `N#Cc1cccc(N=Cc2c(O)ccc3ccccc23)c1`, the Potency result was “inactive”.

Regarding `COc1ccccc1NS(=O)(=O)c1ccc(C(=O)Nc2ncccc2O)cc1`, the Potency result is “inactive”.

For the molecule `CCOc1ccc(N2C(=O)c3ccccc3NC2(C)CC)cc1` (stereo not drawn), the Potency is 9.2 µM (active).

For `Cc1ccc2c(c1)sc1nc(=O)n(-c3cccc(Cl)c3)c(=O)n12`, the Potency was 8.2 µM (active).

As for `O=C(NCc1ccco1)c1noc2c1CCCC2`, the Potency entry was “inactive”.

Regarding `Nc1c(C(=O)c2ccc(Cl)cc2)oc2ccccc12`, the Potency entry is “inactive”.

Take `O=C(CN1C(=O)NC2(CCCc3ccccc32)C1=O)c1ccc(F)cc1` (stereo not drawn): the Potency result is “inactive”.

As for `Cc1cc(NC(=O)c2ccc3nccnc3c2)ccc1Br`, the Potency is 4.11 µM (active).

For `CCCOc1ccc(-c2cc3onc(-c4ccccc4)c3c(=O)n2C)cc1`, the Potency was 5.8 µM (active).

Take `N/C(=N\OC(=O)c1cc(Cl)ccc1Cl)c1ccccn1`: the Potency is 0.92 µM (active).

`CC(C)C(=O)OCC(=O)Nc1ccc(N=Nc2ccccc2)cc1`: the Potency was 5.8 µM (active).

`O=C(N/N=C/c1cccs1)c1n[nH]c2c1CCC2`: the Potency was 0.517 µM (active).
